# Source: the supplement of paper PMC13380429
# Assays:
# [1] = test system: Vero E6 infected with SARS-CoV-2; experiment: morphology score (similarity to uninfected cells); higher = more like uninfected cells; conditions: 24 h
# [2] = test system: Vero E6 infected with SARS-CoV-2; experiment: SARS-CoV-2 infection rate relative to infected DMSO; higher = more infection, active = 60 or less; conditions: 24 h
compound,measurement,setting,value
O=C1c2ccccc2C(Cc2ccncc2)(Cc2ccncc2)c2ccccc21 (10 µM),morphology score,[1],-0.0398
same,SARS-CoV-2 infection rate,[2],98% (inactive)
Oc1cccc(Nc2ccc(Nc3cccc(O)c3)nn2)c1 [beta-amyloid-synthesis-inhibitor] (10 µM),morphology score,[1],0.0822
same,SARS-CoV-2 infection rate,[2],104% (inactive)
N[C@@H](Cn1ccc(=O)n(Cc2ccccc2C(=O)O)c1=O)C(=O)O (10 µM),morphology score,[1],0.28
same,SARS-CoV-2 infection rate,[2],79% (inactive)
CCOc1ccc(-c2ccc(Cn3c(CC(C)(C)C(=O)O)c(SC(C)(C)C)c4cc(OCc5ccc(C)cn5)ccc43)cc2)cn1 (0.833333 µM),morphology score,[1],0.228
same,SARS-CoV-2 infection rate,[2],118% (inactive)
O=C(NCCN1CCN(c2ncccn2)CC1)C12CC3CC(CC(C3)C1)C2 [adatanserin] (10 µM),morphology score,[1],0.159
same,SARS-CoV-2 infection rate,[2],109% (inactive)
CCc1[nH]c(=O)[nH]c1C(=O)c1ccncc1 [piroximone] (10 µM),morphology score,[1],0.142
same,SARS-CoV-2 infection rate,[2],100% (inactive)
CC[C@H](/C=C/[C@@H](C)[C@H]1CC[C@H]2[C@@H]3CC=C4C[C@@H](O)CC[C@]4(C)[C@H]3CC[C@]12C)C(C)C [Stigmasterol (Stigmasterin)] (10 µM),morphology score,[1],0.0238
same,SARS-CoV-2 infection rate,[2],116% (inactive)
COc1cccc(C=NCCN=Cc2cccc(OC)c2[O-])c1[O-].[Cl-].[Mn+3] (10 µM),morphology score,[1],-0.0731
same,SARS-CoV-2 infection rate,[2],95% (inactive)
Nc1sc2c(c1C(=O)c1ccc(Cl)cc1)CCCC2 (10 µM),morphology score,[1],0.0676
same,SARS-CoV-2 infection rate,[2],96.5% (inactive)
COc1ccc(NS(=O)(=O)c2sc3ccc(Cl)cc3c2C)cc1N1CCNCC1 (10 µM),morphology score,[1],0.192
same,SARS-CoV-2 infection rate,[2],108% (inactive)
